According to ChEMBL document CHEMBL4303097 (2020):
Whole data set: some 1,500 compounds, median “Inhibition index” near 0.17, cut for the highest 2% near 1.3. This is one part of a sample in which the highest values are shown more often than they occur.

The compounds below were run on SARS-CoV-2 (assay: Inhibition of cell viability relative to arbidol control (inhibition index > 1 indicates higher activity) measured by fluorescence (OD590nm) in Vero E6 cells infected with SARS-CoV-2 (strain BavPat1) at MOI 0.002 after 72hrs).
Assay type: functional, Chlorocebus sabaeus, Vero C1008

Row | SMILES | Inhibition index
1 | CC[C@]12CCCN3CCc4c(n(c5ccccc45)[C@@](O)(C(=O)OC)C1)[C@@H]32 [VINCAMINE] | 0.1041
2 | CC(C(=O)O)c1ccc(N2CC=CC2)c(Cl)c1 (configuration not stated) [PIRPROFEN] | 0.2333
3 | CC(=O)[C@H]1CC[C@H]2[C@@H]3CCC4=CC(=O)CC[C@]4(C)[C@H]3CC[C@]12C [PROGESTERONE] | 0.4087
4 | CC(Cc1ccccc1)NCCC(c1ccccc1)c1ccccc1.CC(O)C(=O)O (configuration not stated) | -0.1094
5 | CC1(C)S[C@@H]2[C@H](NC(=O)[C@H](N)c3ccc(O)cc3)C(=O)N2[C@H]1C(=O)O [AMOXICILLIN] | 0.1371
6 | N=C(N)c1ccc(OCCCCCOc2ccc(C(=N)N)cc2)cc1.O=S(=O)(O)CCO.O=S(=O)(O)CCO [PENTAMIDINE ISETHIONATE] | -0.04121
7 | C[C@]12CC[C@H](O)C[C@@H]1CC[C@@H]1[C@@H]2CC[C@]2(C)C(=O)CC[C@@H]12 [EPIANDROSTERONE] | 1.075
8 | CCOC(=O)O[C@]1(C(=O)OCCl)CC[C@H]2[C@@H]3CCC4=CC(=O)C=C[C@]4(C)[C@H]3[C@@H](O)C[C@@]21C [LOTEPREDNOL ETABONATE] | 0.5857
9 | CC[N+](C)(CC)CCC[n+]1c(-c2ccccc2)c2cc(N)ccc2c2ccc(N)cc21.[I-].[I-] [PROPIDIUM] | 0.2273
10 | CCN(CC)CCNC(=O)c1ccc(N)cc1.Cl [PROCAINAMIDE HYDROCHLORIDE] | 0.2557
11 | CN[C@@H]1[C@H](O)[C@H](NC)[C@H]2O[C@@]3(O)C(=O)C[C@@H](C)O[C@H]3O[C@@H]2[C@H]1O.Cl.Cl | 0.1494
12 | CC(C)(C)NC[C@H](O)COc1cccc2c1CCCC2=O.Cl [LEVOBUNOLOL HYDROCHLORIDE] | 0.5259
13 | CC(NCCc1ccc(O)cc1)C(O)c1ccc(O)cc1.Cl (stereo not drawn) [RITODRINE HYDROCHLORIDE] | 0.3972
14 | NC(=O)c1cc[n+](CC2=C(C(=O)O)N3C(=O)[C@@H](NC(=O)[C@@H](c4ccccc4)S(=O)(=O)O)[C@H]3SC2)cc1.O.[Na+] | 0.1703
15 | Cl.OC(c1cc(C(F)(F)F)nc2c(C(F)(F)F)cccc12)C1CCCCN1 (configuration not stated) [MEFLOQUINE HYDROCHLORIDE] | -0.1263
16 | CC[C@H]1OC(=O)[C@H](C)[C@@H](O[C@H]2C[C@@](C)(OC)[C@@H](O)[C@H](C)O2)[C@H](C)[C@@H](O[C@@H]2O[C@H](C)C[C@H](N(C)C)[C@H]2O)[C@](C)(O)C[C@@H](C)C(=O)[C@H](C)[C@@H](O)[C@]1(C)O [ERYTHROMYCIN] | 0.0005254
17 | CN(C)CCCSC(=N)N.Cl.Cl | 1.382
